Measured values: PubChem BioAssay (NCI)
Several values for one entry are separate records, joined by “and”; a condition that tells them apart may be missing. Equal entries are not always repeated. About 83,000 compounds went through this panel and 20% of them were active in at least one assay; those are over-represented in the sample as a whole.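 96-well plates, one dose, 48 hours. Percent growth reported; active if below 10.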 Unmarked numbers belong to inactive results. Activity calls are given as the source filed them.

tested on: T-47D breast; test: NCI-60 one-dose screen, 48 h (100 = growth as untreated, 0 = no growth, -100 = all killed); details: 10 µM unless noted
Method: Growth inhibition of the T-47D human tumor cell line is measured as a screen for anti-cancer activity. Cells are grown in 96 well plates and exposed to the test compound for 48 hours. Compounds are tested at a single concentration, which is 10^-5 M for most compounds. The reported endpoint is percent growth (GI% or GIPRCNT), where numbers from 0 - 100% represent growth inhibition, and numbers from -100% - 0 represent cell death. For example, a value of 40 represents 60% growth inhibition. A value of 0 means no net growth occurred over the course of the experiment. A value of -40 indicates 40% of cells at the beginning of the experiment died by the end of the experiment. A value of -100 means all cells are dead at the end of the experiment.
NCI-60 Human Tumor Cell Lines Screen was performed using the standard one-dose NCI protocol, which is described in more detail at https://dtp.cancer.gov/discovery_development/nci-60/default.htm.
Compounds with GIPRCNT values below 10 were considered active. Activity score was based on GIPRCNT using the following formula: […]
Score is 0 for GIPRCNT values of 100 or above, 50 for GIPRCNT values of 0, and 100 for GIPRCNT values of -100.

Q: With Cc1cc(=O)oc2cc(OCC(O)CNN3C(=O)c4cccc5c(N6CCN(C)CC6)ccc(c45)C3=O)ccc12 (stereo not given) as the compound, how does the growth read?
A: 109%

Q: Which growth does the source give for COc1ccc(-c2nc3ccccc3n2CC(=O)N=Nc2c(O)[nH]c3ccc(Br)cc23)cc1 here?
A: 90.9%

Q: With COc1cccc2nc(Nc3cccc(NC(=O)c4ccc(CN5CCN(C)CC5)c(C(F)(F)F)c4)c3)ccc12 as the compound, how does the growth read?
A: -75.9% (active)

Q: How did the growth turn out when N#CC1=C(c2cccs2)Nc2c(c(-c3ccccc3)nn2-c2ccccc2)C12C(=O)Nc1ccc(Br)cc12 (stereo not given) was run?
A: 1.8% (active)

Q: CCOC(=O)/C(F)=C/C1CC1CCc1ccc(OCC)cc1 (stereo not given) was tested. Which growth did it give?
A: 74.7%

Q: How did the growth turn out when O=C(NN1C(=O)/C(=C/C=C/c2ccc([N+](=O)[O-])o2)SC1=S)c1ccc([N+](=O)[O-])cc1 was run?
A: -60.9% (active)

Q: How did the growth turn out when COc1ccc(CCC2NCCc3c(Br)c4c(c(OC)c32)OCO4)cc1 (stereo not given) was run?
A: 31.2%

Q: With CSc1ccc(OCc2nc3ccccc3n2-c2cccc(NS(C)(=O)=O)c2)cc1 as the compound, how does the growth read?
A: 99.4% and 78.4%

Q: Which growth does the source give for COc1ccc(Nc2ncnc3sc4c(c23)CCN(Cc2ccccc2)C4)cc1 here?
A: 27.3%

Q: For O=C(Cc1c(-c2ccccc2[N+](=O)[O-])n(-c2ncnc3c2c(-c2ccccc2)c(-c2ccccc2)n3Cc2ccccc2)[nH]c1=O)c1ccc(Cl)c(Cl)c1, which growth is on record?
A: 6.14% (active)

Q: Which growth does the source give for COc1ccc2[nH]c(=O)c(CSc3ccccc3Nc3nccc(-c4ccc(C(F)(F)F)cc4)n3)cc2c1 here?
A: 11.3%

Q: For CCCCCCCCCCCCCCCCCC(=O)Nc1ccc(OC)cc1, which growth is on record?
A: 108%

Q: How did the growth turn out when COc1nc(N)ncc1-c1ccc2ncnc(N3CCc4cc(F)c(Cl)cc43)c2c1 was run?
A: -46.3% (active)

Q: With Cc1cn(-c2cc(NC(=O)c3ccc(C)c(-n4cc(-c5cnc6cccnn56)nn4)c3)cc(C(F)(F)F)c2)cn1 as the compound, how does the growth read?
A: 94.6%

Q: How did the growth turn out when c1n[nH]cc1-c1nc2ccc3[nH]ncc3c2c2c1CC1(CCOCC1)CC2 was run?
A: 13.5%

Q: With COc1ccc2nc(NC(=O)c3ccc(N(C)C)cc3)sc2c1 as the compound, how does the growth read?
A: 69%

Q: Which growth does the source give for Fc1ccc(Nc2nnc(-c3c[nH]c4ccccc34)o2)cc1 here?
A: 47.2%

Q: How did the growth turn out when CC(C)(C)OC(=O)N1C/C(=C\c2ccc(F)cc2)C(=O)/C(=C/c2ccc(F)cc2)C1 was run?
A: 14.4%

Q: With CC(=O)c1ccc2c(N)c(C(=O)Nc3ccc(C(F)(F)F)cc3)sc2n1 as the compound, how does the growth read?
A: 18.1%

Q: Which growth does the source give for COC(=O)c1c(C(=O)OC)c2c3ccccc3c3ccccc3n2c1C(=O)C(F)(F)F here?
A: 101%

Q: Which growth does the source give for COc1cc(CNC(=O)C[C@H](C)CCC=C(C)C)ccc1OCc1cn(-c2cccc(C(F)(F)F)c2)nn1 here?
A: 32.4%

Q: With CC(Nc1ncnc2ccc(-c3ccc4oc(N)nc4c3)cc12)c1ccccc1 (stereo not given) as the compound, how does the growth read?
A: -74.3% (active)

Q: Which growth does the source give for O=C(COc1ccc(/C=C2/C(=O)Nc3ccc(Cl)cc32)cc1)Nc1ccc(Br)cc1 here?
A: -22% (active)

Q: Which growth does the source give for O=C(N/N=C/c1ccc(Cl)cc1)c1ccc(OCc2nc3ccc(Cl)cc3[nH]2)cc1 here?
A: -19.6% (active)

Q: Cc1ccc(N=Nc2c(N)nn3c(-c4cc5cc(Br)ccc5oc4=O)ccnc23)cc1 was tested. Which growth did it give?
A: 56.4%

Q: Which growth does the source give for N#C/C(=C1/C(=O)Nc2ccccc21)c1nnc(NC(=O)c2ccc(-n3c(=O)[nH]c4ccccc4c3=O)cc2)s1 here?
A: 6.13% (active)

Q: How did the growth turn out when COc1ccc2oc(=O)c(-c3csc(N/N=C(\C)c4cc(OC)c(OC)c(OC)c4)n3)cc2c1 was run?
A: 65.7%

Q: How did the growth turn out when O=C(CSc1nnc(-c2ccc(-c3nc4ccccc4[nH]3)cc2)o1)Nc1ccccc1 was run?
A: 109%

Q: With Cc1ccc(C(=O)Nc2cc(-n3ccnc3C)cc(C(F)(F)F)c2)cc1C#Cc1cnc2cccnn12 as the compound, how does the growth read?
A: 0.344% (active)

Q: Which growth does the source give for CCN1CCN(Cc2ccc(C(=O)Nc3cccc(Nc4ccc5c(OC)cccc5n4)c3)cc2C(F)(F)F)CC1 here?
A: -71.4% (active)

Q: S=C(NCCc1ccccc1)Nc1ccc(OCc2nc3ccc(Cl)cc3[nH]2)cc1 was tested. Which growth did it give?
A: 34.9%

Q: With CC1=C(C(=O)OCc2ccccc2)C(c2ccc(N(C)C)cc2)n2c(nc3ccccc32)N1 (stereo not given) as the compound, how does the growth read?
A: 84.6%

Q: COc1ccc(C(=O)NNC(=O)CSc2nc3sc4c(c3c(=O)n2-c2ccc(Cl)cc2)CCCC4)cc1 was tested. Which growth did it give?
A: 72.5%

Q: How did the growth turn out when O=C(N/N=C/c1ccsc1)c1[nH]c2ccc(Br)cc2c1-c1ccccc1 was run?
A: -21.6% (active)

Q: For Cc1cccc(NCC(=O)N2CCN(c3ncnc4c3cnn4-c3ccccc3)CC2)c1, which growth is on record?
A: 33.6%

Q: How did the growth turn out when Cn1cc(Nc2ncnc(-c3ccc(N4CCCC4)c(C#N)c3)n2)cn1 was run?
A: 84.9%

Q: For CCc1ccccc1NC(=O)N/C(N)=N/c1nc2ccccc2s1, which growth is on record?
A: 55.8%

Q: For Oc1cncc(-c2ccc3ncnc(N4CCc5cc(F)c(Cl)cc54)c3c2)c1, which growth is on record?
A: 41.9%

Q: How did the growth turn out when Nc1nnc(CS(=O)(=O)c2ccccc2)s1 was run?
A: 102%

Q: With C[C@H](NC(=O)c1ccc2c(-c3ccc(C(F)(F)F)cc3)cccc2c1)c1ccccn1 as the compound, how does the growth read?
A: 18%
